The results in this text go back to PubChem BioAssay (NCI).

Assay in all cases: NCI-60 one-dose screen, 48 h (100 = growth as untreated, 0 = no growth, -100 = all killed)
Holding throughout (conditions): 10 µM unless noted

Assay [1] concerns HCT-15 colon.
In assay [2] the test system is HT29 colon.
For assay [3], the system named is SNB-19 CNS.
For assay [4], the system named is U251 CNS.
Assay [5] deals with PC-3 prostate.
For assay [6], the system named is SK-MEL-5 melanoma.
Assay [7] has as its system UACC-62 melanoma.
Assay [8] concerns LOX IMVI melanoma.
Assay [9] relates to SK-MEL-28 melanoma.
The subject of assay [10] is SK-MEL-2 melanoma.
Assay [11] deals with EKVX NSCLC.
In assay [12] the test system is SN12C renal.
In assay [13] the test system is UO-31 renal.
The test system of assay [14] is TK-10 renal.
In assay [15] the test system is ACHN renal.
The subject of assay [16] is CAKI-1 renal.
Assay [17] has as its system A498 renal.
The test system of assay [18] is CCRF-CEM leukemia.
Assay [19] has as its system MOLT-4 leukemia.

Compounds without any hit were thinned out: in the full panel of roughly 83,000, 20% have a hit.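 Each cell line was grown in a 96-well plate and treated with one concentration of compound for 48 hours. Values below 10 were considered active.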 Values without a mark were called inactive. Active and inactive are the calls of the source.

Turning to `Cc1ccc2c(n1)C(=O)c1[nH]c3ccccc3c1C2=O`, the growth in assay [1] is 18.8%; in assay [2], 26.6%; in [3] it was 46.9%; in assay [4] it was 40.9%; in [5], 35.3%; in [6] it was -94% (active). The growth is -64.2% (active) in assay [7]; 16.4% in assay [8]; 78.6% in assay [9]; 64.2% in assay [10]; 43.7% in assay [11]; 36.5% in [12]. Besides, the growth was 50.5% in [13]; 115% in assay [14]; 49.2% in [15]; 56.4% in assay [16]; 69.2% in assay [17]; 55.9% in [18]. Further, in [19], the growth was 35.1%.
In the case of `O=c1c2cc(-c3ccccc3)sc2nc2sc(-c3ccccc3)nn12`, the growth in assay [1] was 103%; in assay [2] it was 93.3%; in assay [3] it was 102%; in [4], 92.1%; in [6] it was 100%; in assay [7], 109%. For the same molecule, the growth is 107% in assay [8]; 107% in [9]; 107% in assay [10]; 97.4% in [11]; 104% in assay [12]; 94.2% in assay [13]. Moreover, the growth in assay [14] is 84%; in assay [15] it was 117%; in assay [16] it was 102%; in assay [17], 61.3%; in assay [18], 104%; in assay [19], 102%.
Take `CCOC(=O)CNP(=O)(OC[C@@H](Cc1ccccc1)NC(=O)c1cc2ccccc2s1)Oc1ccccc1` (stereo partly specified): the growth is 43.5% in assay [1]; 57.2% in assay [2]; 87.7% in assay [3]; 66.5% in [4]; 85.5% in [5]; 88.2% in assay [6]. Besides, the growth in assay [7] is 71.4%; in assay [8] it was 76.2%; in assay [9] it was 77%; in assay [10], 75.9%; in [11], 80.6%; in assay [12], 84.9%. Also, the growth in assay [13] is 80.7%; in [14], 109%; in assay [15], 99.9%; in assay [16] it was 70.6%; in assay [17], 38.5%; in [18], 86.5%. The growth in assay [19] is 54.8%.
On to `Cc1cc2c(O)c(-c3cccc(Cl)c3)c3sc(=O)oc3c2cc1C`, for which the growth in [1] is 43.2%; in assay [2], 111%; in [3] it was 45.4%; in [4], 21.9%; in assay [5] it was 60.9%; in assay [6], 18.9%. Also, the growth is 27% in assay [7]; 45.1% in assay [8]; 52.2% in assay [9]; 37.8% in assay [10]; 93.9% in assay [11]; 36.7% in [12]. Further, the growth was 54.2% in assay [13]; 122% in [14]; 44.5% in [15]; 40.5% in [16]; 9.01% (active) in assay [17]; 44.8% in [18]. Further, in assay [19], the growth is 45.8%.
On to `Fc1ccc(Nc2nc3nonc3nc2Nc2ccc(I)cc2)cc1`, for which the growth in [1] was 6.8% (active); in assay [2], 3% (active); in [3] it was 18.6%; in [4], -45% (active); in assay [5], 4.86% (active); in [6], -72.7% (active). The growth in assay [7] was -21.4% (active); in assay [8], -26.9% (active); in assay [9], 17.1%; in assay [10] it was -39.7% (active); in [11] it was 3.92% (active); in assay [12], -5.7% (active). The growth in assay [13] is -7.55% (active); in assay [14], -2.84% (active); in [15], 4.53% (active); in assay [16] it was 11.3%; in [17] it was -36.1% (active); in assay [18] it was 1.66% (active). In [19], the growth is -35.7% (active).
As to `O=C(c1ccc(Cl)cc1)N1CCN(c2ccnc3cc(Cl)ccc23)CC1`, the growth in assay [1] was 95.5%; in [2] it was 81.7%; in assay [3], 84.2%; in assay [4], 78.7%; in [5], 80%; in [6], 90.8%. The growth is 71.5% in assay [7]; 103% in [8]; 99.6% in [9]; 88.9% in [10]; 96.4% in assay [11]; 91.2% in [12]. Moreover, the growth was 58% in [13]; 108% in [14]; 85.8% in [15]; 85.7% in assay [16]; 55.6% in [17]; 90.9% in assay [18]. For the same molecule, the growth in assay [19] is 87.1%.
On to `CC(=O)c1cc(O)c2ccccc2c1O`, for which the growth is 98.9% in assay [1]; 111% in assay [2]; 100% in [3]; 98.2% in [4]; 85.7% in [5]; 86.4% in assay [6]. Also, the growth in assay [7] is 101%; in assay [8], 78.5%; in assay [9], 137%; in [10], 103%; in assay [11], 78.9%; in [12] it was 105%. In addition, the growth in assay [13] was 67%; in assay [14], 148%; in assay [15] it was 85.1%; in assay [16] it was 85.7%; in [17] it was 133%; in assay [18], -10.5% (active). In addition, in assay [19], the growth is 107%.
On to `Cn1c(O)c(C=NCCN=Cc2c(O)n(C)c(=O)n(C)c2=O)c(=O)n(C)c1=O`, for which the growth in assay [1] was 107%; in assay [2] it was 97.1%; in assay [3], 97.6%; in assay [4], 102%; in assay [5], 90.4%; in [6] it was 98.7%. For the same molecule, the growth in assay [7] was 84.1%; in assay [8], 93.2%; in [9], 109%; in assay [10] it was 120%; in assay [11], 102%; in [12] it was 95.6%. Also, the growth in assay [13] was 84.7%; in assay [14], 116%; in assay [15], 101%; in [16] it was 94.4%; in assay [17], 127%; in assay [18] it was 7.42% (active). Also, in [19], the growth was -46.6% (active).
